The campaign covered roughly 48,000 compounds. About 13,000 (27%) showed an effect of 50% or more. This is one part of the list.

The assay concerns Wolbachia pipientis. The assay is described as follows: Anti-Wolbachia Cell-Based Screen. Format: functional. Also noted: scale not given: in the data most compounds retested in dose-response had high values. The settings on record: 5 µM.
Consider `Cc1nc(NS(=O)(=O)c2cc(Br)ccc2C)no1`, for which the “Percent Effect” value was -15.2%.
On to `Cc1nc(CN2CCCC(NCc3cnn(C)c3)C2)no1` (centres undefined), for which the “Percent Effect” value is 104.5%.
The result for `CN1CCN(CC2CC2)C(=O)c2cnc(N3CCCCC3)nc21` reads 8.561%; that for `Cc1cccc(C(=O)N2CCN(S(C)(=O)=O)[C@@H]3CS(=O)(=O)C[C@@H]32)n1`, -7.495%.
For `CC(O)CN1CCC(CNCCOCC(F)(F)F)CC1` (centres undefined), the “Percent Effect” value is 8.822%.
`Brc1cnc(NCCCOC2CCOCC2)nc1`: the “Percent Effect” value is listed as -7.222%.
For the molecule `CC(C)CN1CCCC1c1ccc(C(=O)Nc2cc[nH]n2)s1` (centres undefined), the “Percent Effect” value is 6.388%.
In the case of `COCCCNC(=O)CCn1nc(C)c2ccccc21`, the “Percent Effect” value is 5.056%.
Regarding `Cc1cccc(CN2CCc3ncnc(N4CCN(C)CC4)c3CC2)n1.O=C(O)C(F)(F)F.O=C(O)C(F)(F)F`, the “Percent Effect” value stood at 101.7%.
In the case of `OC(CN1CCOCC1)c1ccc(OC(F)(F)F)cc1` (centres undefined), the “Percent Effect” value amounted to -7.461%.
Take `CCN1C(=O)C[C@@H]2[C@@H]1CCN2S(=O)(=O)c1ccc(OC)cc1`: the “Percent Effect” value came out at 1.644%.
`CC(C)(C)C(=O)NC[C@H]1Cn2c(-c3ccccc3)cnc2CO1`: the “Percent Effect” value amounted to -8.442%.
Consider `O=C(CCOc1ccccc1F)N1CCC(O)CC1`, for which the “Percent Effect” value was 96.9%.
On to `Cc1ccc(CNC(c2ccccc2)c2nccn2C)cc1C` (centres undefined), for which the “Percent Effect” value is -2.774%.
As for `Cc1nc(N2CCCCC2)ncc1C(=O)N1CC(C)(C)[C@@](C)(O)C1`, the figure is 13.78%; as for `COCCCN(C)C(=O)Cn1cccc(OC)c1=O`, -68.57%.
Turning to `Cn1cc(CN2CCCC(CCc3ccccc3C(F)(F)F)C2)cn1` (centres undefined), the “Percent Effect” value is 9.578%.
For `Cc1cc(C(F)(F)F)nn1CC(C)C(=O)Nc1ccncc1` (centres undefined), the “Percent Effect” value was 0.9571%.
The result for `Cc1cn2nc(N3CCCC3Cn3nc(C)nc3C)sc2n1` (centres undefined) reads 128.5%; that for `NS(=O)(=O)c1ccc(CNC(=O)c2ccc(Cl)cc2F)cc1`, -5.173%.
Take `Cc1nc(CN2CCN(c3ccc(Cl)cn3)CC2)no1`: the “Percent Effect” value is listed as 102.8%.
`CC(C)N(CC(=O)Nc1cccc(C(=O)N(C)C)c1)C1CC1`: the “Percent Effect” value is on record as 5.845%.
As to `Cc1cnn(CC(=O)NC2CCCc3cc(OC(F)F)ccc32)c1` (centres undefined), the “Percent Effect” value is -5.352%.
Regarding `CN(CCc1cn[nH]c1)Cc1nc(Cc2cccc(F)c2)no1`, the “Percent Effect” value is -20.63%.
The result for `O=C(c1ccoc1)N1CCC2(C1)CN(c1ncc(F)cn1)C2` reads 0.03212%; that for `COc1ccc(OC)c(C2CCN(CC(C)(C)N3CCOCC3)C2)c1` (centres undefined), -1.124%.
As to `Cc1nc(C)n(CC2CCCN2c2ncnc3c2CCC3)n1` (centres undefined), the “Percent Effect” value was -5.699%.
Consider `CCCS(=O)(=O)N1CCN(c2ccnc(N3CCCCC3)n2)CC1`, for which the “Percent Effect” value is recorded as -4.762%.
As for `CCCN1CCN(Cc2cn(CCC(N)=O)c3ccccc23)CC1`, the figure is 5.612%.
Turning to `O=c1c2cccnc2cnn1CC(O)c1cccc(Cl)c1` (centres undefined), the “Percent Effect” value was -24.01%.
As to `CC(C)NC(=O)C1CCc2nnc(CNC(=O)c3ccc(Cl)cc3Cl)n21` (centres undefined), the “Percent Effect” value is given as 98.13%.
As for `CCn1c(N)nc2cc(C(=O)N3CC(c4ccccn4)C3)cnc21`, the figure is 10.45%; as for `CCc1ncnc(N2CCOCC2C(N)=O)c1F` (centres undefined), 114.1%.
In the case of `N#Cc1cccc(CNCCC(=O)N2CCc3sccc3C2)c1`, the “Percent Effect” value is recorded as -10.34%.
Turning to `O=C(Nc1ccc(F)cc1)C1CCc2ccccc2N1` (centres undefined), the “Percent Effect” value is on record as 3.241%.
The result for `Cc1c[nH]c(CN(C)C(=O)c2cccc(CCC(C)(C)O)c2)n1` reads -0.9219%; that for `CCc1oc(C(=O)N(C)Cc2nonc2C)cc1CN(CC)CC`, 117.2%; that for `Cc1ccc(N(C)[C@@H]2CC[C@@H]3CN(C(=O)Cc4cccs4)C[C@@H]32)nn1`, 112.9%.
As for `COc1ccc(Oc2ncccc2C(N)=O)cc1CN1CCCC1`, the “Percent Effect” value was -15.13%.
Consider `O=C1CC2(CCN(Cc3ccc4cccc(O)c4n3)CC2)CN1`, for which the “Percent Effect” value is recorded as -6.934%.
`Cc1cnn(C2CN(Cc3noc(C)n3)C2)c1`: the “Percent Effect” value came out at 14.64%.
`CC(C(=O)NCCc1cccs1)N1CCC(n2ccnc2)CC1` (centres undefined): the “Percent Effect” value is given as 14.05%.
On to `O=C(c1cscn1)N1CCC2(COc3ncccc3S(=O)(=O)N2)C1` (centres undefined), for which the “Percent Effect” value stood at 87.78%.
As for `CN1CCCN(C(=O)NCc2csc(Br)c2)CC1`, the figure is -2.09%.
Consider `COCC(=O)NCCSCCOc1cccc(Br)c1`, for which the “Percent Effect” value is given as 5.807%.
As to `COCCN(C)CC1CCCN1S(=O)(=O)c1cccc(F)c1F` (centres undefined), the “Percent Effect” value came out at -7.612%.
In the case of `Cc1csc(CNc2cnn(CC(C)C)c2)n1`, the “Percent Effect” value is -6.579%.
Turning to `CCc1ccc2c(c1)C(CCNC(=O)Cc1cccc(F)c1)C(=O)N2` (centres undefined), the “Percent Effect” value worked out at 1.678%.
As to `Cc1cc(F)ccc1CN1CCCC(O)(CN2CCCC2)C1` (centres undefined), the “Percent Effect” value was 20.34%.
As for `CN(Cc1ccncc1)C(=O)NCc1cn(-c2ccccc2)nn1`, the figure is -7.371%; as for `Cc1nc(CN2CCCC(Nc3ncnc4ccccc34)C2)no1` (centres undefined), -16.22%; as for `Cc1c(C(=O)NCCC(=O)N2CCOCC2)oc2c(C)cccc12`, -0.1879%.
As to `CCS(=O)(=O)N1CCC(c2cc3n(n2)[C@@H](C(F)(F)F)C[C@@H](C)N3)CC1`, the “Percent Effect” value is given as -9.512%.
With `COc1cccc(CN2CCN(C(=O)CN3CCOCC3)CC2)n1`, the “Percent Effect” value is listed as -0.8074%.
The result for `CN(C)S(=O)(=O)Nc1ccc(-n2nccc2C(F)(F)F)cc1` reads -20.66%; that for `Cc1cc(C(F)F)nn1C(C)C(=O)NCc1nccn1C` (centres undefined), 129.1%; that for `Cc1cc(N2CCN(C3CCOCC3)CC(C(=O)N(C)C)C2)ncn1` (centres undefined), 98.55%.
For `CN(C)C(=O)N1Cc2nnn(C)c2C(COCc2cccnc2)C1.O=C(O)C(F)(F)F` (centres undefined), the “Percent Effect” value was -1.037%.
On to `CC(C)(C)C(=O)N1CCC(n2nc(-c3ccco3)ccc2=O)CC1`, for which the “Percent Effect” value stood at 101.2%.
In the case of `CCn1cnnc1C1CCN(C(=O)CCCOc2ccccc2)CC1`, the “Percent Effect” value is recorded as 6.265%.
As for `Cl.O=C(NCC(F)F)c1cnc(C2CCCN2)cn1` (centres undefined), the figure is 98.86%; as for `Cc1nccnc1CN1CCC2(CCCN(C3CCOCC3)C2=O)C1` (centres undefined), 1.539%.
As for `COCCN1CCN(C)C2(CCN(C(=O)c3ccnnc3)CC2)C1=O.O=C(O)C(F)(F)F`, the “Percent Effect” value is on record as 1.549%.
Turning to `Cn1cnc2c1C(COCC1CC1)CN(Cc1ccsc1)C2` (centres undefined), the “Percent Effect” value was 3.226%.
With `CNc1cc(C2CCCN2C(=O)CCc2cnn(C)c2C)ccn1` (centres undefined), the “Percent Effect” value was 114.3%.
For `N#Cc1c(N2CCCN(C3CCOCC3)CC2)nc2ccccn12`, the “Percent Effect” value turned out to be -1.844%.
For the molecule `CCn1ccnc1CN(C)C1CCCN(CCCc2ccccc2)C1` (centres undefined), the “Percent Effect” value was found to be 28.9%.
`Cn1cc(CN2C[C@@H]3COC[C@]3(C(=O)N3CCCO3)C2)cn1`: the “Percent Effect” value is -0.6058%.
`Cc1nc(C2CCCN(C(=O)CCCOc3cccc(F)c3)C2)no1` (centres undefined): the “Percent Effect” value is on record as -2.46%.
For the molecule `CN1CCOC(CN(C(=O)Cc2ccccc2F)c2nccs2)C1` (centres undefined), the “Percent Effect” value is recorded as -6.62%.
Turning to `CN(CCc1ccccc1)C1CCCN(Cc2nccn2C)C1` (centres undefined), the “Percent Effect” value is reported as -2.668%.
As for `CN(C)CC(=O)N1CCCC1c1ccccn1` (centres undefined), the figure is 98.84%; as for `CCC1CCCN(C(=O)Cc2csc(-c3ncccn3)n2)C1` (centres undefined), -10.41%; as for `Cl.O=C(NC1CCCC1)C1(Cc2cc(C3CCOC3)no2)CCNCC1` (centres undefined), 131.3%.
`O=C(NCCc1cccnc1)NC1CCOC2(CCCCC2)C1` (centres undefined): the “Percent Effect” value is listed as -5.946%.
Regarding `CCCn1ccnc1CN1C[C@@H](CN2CCCCC2)[C@@H](CO)C1`, the “Percent Effect” value is reported as -0.9532%.
As to `Cc1nc(N(C)C)ncc1C(=O)NCCc1csc(-c2ccncc2)n1`, the “Percent Effect” value is on record as 10.36%.
`CC(C)Cc1nc(CN(C)CCOc2ccc(F)cc2)no1`: the “Percent Effect” value is reported as 5.016%.
As for `O=C(NCC1CCOC1)c1cc(-c2ccc(Cl)cc2)n[nH]1` (centres undefined), the “Percent Effect” value is reported as -17.32%.
Regarding `CC(O)CN1CCC(CNCc2cccc(Br)c2)CC1` (centres undefined), the “Percent Effect” value is listed as 7.461%.
Consider `CN1CCN(c2ccc(NC(=O)c3ccoc3)c(C(F)(F)F)c2)CC1`, for which the “Percent Effect” value was 7.046%.
With `CCC(C)NC(=O)NCc1cc2n(n1)CCCN(C1CCCCC1)C2` (centres undefined), the “Percent Effect” value was found to be 123%.
As for `CN(C)c1cc(C(=O)N2CCCN(Cc3nccn3C)CC2)ccn1`, the figure is 107%.
As to `Cc1ncc(S(=O)(=O)Nc2ccnn2C2CCCCC2)[nH]1`, the “Percent Effect” value is reported as -19.02%.
On to `CC(C)c1nn(C)c(N(C)C)c1CNCC(O)c1cccc(F)c1` (centres undefined), for which the “Percent Effect” value stood at 133.5%.
As to `CCCn1nccc1-c1nccnc1CC1CCN(C(C)=O)CC1`, the “Percent Effect” value stood at 113%.
Take `COCC(C)NCc1nc(-c2ccc(C)cc2)c(-c2ccccn2)[nH]1` (centres undefined): the “Percent Effect” value was found to be 22.14%.
Take `CCOCCOCc1cccc(CNc2cncc(-n3cccn3)n2)c1`: the “Percent Effect” value is recorded as 5.599%.
Consider `Cn1cnnc1C1CCCN(C(=O)c2cc(Cl)cc(Cl)c2)C1` (centres undefined), for which the “Percent Effect” value is given as 113.5%.
The result for `CCS(=O)(=O)N1CC[C@@H]2[C@@H](CCC(=O)N2CCc2ccccc2)C1` reads -12.22%.
Regarding `COCc1cc(CNC(=O)c2c(C)c(C)cc(C)c2C)n[nH]1`, the “Percent Effect” value is -1.645%.
Consider `Cc1ccccc1-c1cncc(C2CCN(CCO)CC2)n1`, for which the “Percent Effect” value turned out to be 122.1%.
As for `CCn1ncc2c1C(COCC1CC1)N(C(=O)c1ccncn1)CC2.O=C(O)C(F)(F)F` (centres undefined), the “Percent Effect” value is given as -5.083%.
Turning to `CC(C)C(=O)N1CCCC2(CC(C(=O)NCc3cccnc3)=NO2)C1.O=C(O)C(F)(F)F` (centres undefined), the “Percent Effect” value is -6.89%.
In the case of `CSCCC(CO)NC(=O)c1sc(-c2ccccc2Cl)nc1C` (centres undefined), the “Percent Effect” value is given as 13.6%.
With `CC(=O)NCCC(=O)N(C/C=C/c1ccccc1)CCO`, the “Percent Effect” value is 2.612%.
`O=C(O)C(F)(F)F.O=C(c1ccc[nH]1)N1CC[C@@H](OCC2CC2)[C@@H]1Cc1cccnc1`: the “Percent Effect” value was 9.663%.
On to `N#CC1COCCN1S(=O)(=O)c1ccc2c(c1)CCC2` (centres undefined), for which the “Percent Effect” value is 4.042%.
Turning to `CN1CCN(C(=O)c2cnc3c(cnn3C3CCCC3)c2)CC1`, the “Percent Effect” value is on record as 4.55%.

These data come from ChEMBL document CHEMBL3988442, “University of Dundee, Small-Polar-MMV Screening Library” (2021).
